Assay outcomes from PubChem BioAssay.
In the library only some 2.1% were active in any assay of this set; here they are far more common.
Calb FLC: affects C. albicans growth with fluconazole | C. albicans CaCi-2 (fluconazole-resistant clinical isolate) + fluconazole, Alamar Blue growth, 48 h | growth inhibition, % (no concentration beside the values) | hit rate 0.57% among 300,000;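 active means growth inhibition above about 58% in most replicates, limit read from the data, passing the limit was not always enough; inconclusive means exactly half the replicates above a set limit; inactive means most replicates below a set limit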;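 further: all wells also contain fluconazole at 8 µg/ml as a sub-toxic cotreatment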
Rin1 Abl inh: blocks binding of human Rin1 to Abl | P00519+Q13671 | TR-FRET Rin1/Abl binding, biochemical | inhibition, % at 7.35 µM | hit rate 0.4% among 360,000 | AID 588664; in the data active means inhibition above about 5%, passing the limit was not always enough
Target sequence (P00519 whole entry, looked up): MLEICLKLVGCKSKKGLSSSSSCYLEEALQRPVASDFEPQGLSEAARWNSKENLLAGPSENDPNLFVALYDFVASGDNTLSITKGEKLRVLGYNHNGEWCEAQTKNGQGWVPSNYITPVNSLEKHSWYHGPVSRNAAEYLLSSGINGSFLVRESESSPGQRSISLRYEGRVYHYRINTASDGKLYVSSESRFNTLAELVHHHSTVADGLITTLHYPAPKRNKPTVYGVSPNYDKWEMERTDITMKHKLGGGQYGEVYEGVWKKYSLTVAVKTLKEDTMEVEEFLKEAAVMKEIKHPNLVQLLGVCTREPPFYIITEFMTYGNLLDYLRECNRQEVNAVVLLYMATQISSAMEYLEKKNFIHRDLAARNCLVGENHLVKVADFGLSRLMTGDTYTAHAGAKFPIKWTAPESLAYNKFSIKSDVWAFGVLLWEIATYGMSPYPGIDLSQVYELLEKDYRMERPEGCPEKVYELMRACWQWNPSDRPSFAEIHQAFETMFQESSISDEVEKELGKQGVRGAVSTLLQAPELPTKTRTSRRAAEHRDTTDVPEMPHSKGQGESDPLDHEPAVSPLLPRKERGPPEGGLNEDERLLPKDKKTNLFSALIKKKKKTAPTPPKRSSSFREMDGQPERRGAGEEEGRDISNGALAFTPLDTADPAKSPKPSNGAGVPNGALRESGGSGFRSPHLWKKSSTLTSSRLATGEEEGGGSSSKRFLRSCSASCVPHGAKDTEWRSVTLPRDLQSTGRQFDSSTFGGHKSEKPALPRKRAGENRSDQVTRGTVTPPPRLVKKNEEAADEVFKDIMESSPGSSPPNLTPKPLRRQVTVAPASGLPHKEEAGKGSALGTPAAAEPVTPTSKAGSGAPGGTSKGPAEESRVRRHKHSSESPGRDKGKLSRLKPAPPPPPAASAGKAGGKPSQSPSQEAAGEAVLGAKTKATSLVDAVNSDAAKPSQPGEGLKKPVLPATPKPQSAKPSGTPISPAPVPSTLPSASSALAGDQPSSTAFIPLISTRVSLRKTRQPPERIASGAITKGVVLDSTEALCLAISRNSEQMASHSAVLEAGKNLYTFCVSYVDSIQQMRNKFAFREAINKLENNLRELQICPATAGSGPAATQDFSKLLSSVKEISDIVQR
Target sequence (Q13671 whole entry, looked up): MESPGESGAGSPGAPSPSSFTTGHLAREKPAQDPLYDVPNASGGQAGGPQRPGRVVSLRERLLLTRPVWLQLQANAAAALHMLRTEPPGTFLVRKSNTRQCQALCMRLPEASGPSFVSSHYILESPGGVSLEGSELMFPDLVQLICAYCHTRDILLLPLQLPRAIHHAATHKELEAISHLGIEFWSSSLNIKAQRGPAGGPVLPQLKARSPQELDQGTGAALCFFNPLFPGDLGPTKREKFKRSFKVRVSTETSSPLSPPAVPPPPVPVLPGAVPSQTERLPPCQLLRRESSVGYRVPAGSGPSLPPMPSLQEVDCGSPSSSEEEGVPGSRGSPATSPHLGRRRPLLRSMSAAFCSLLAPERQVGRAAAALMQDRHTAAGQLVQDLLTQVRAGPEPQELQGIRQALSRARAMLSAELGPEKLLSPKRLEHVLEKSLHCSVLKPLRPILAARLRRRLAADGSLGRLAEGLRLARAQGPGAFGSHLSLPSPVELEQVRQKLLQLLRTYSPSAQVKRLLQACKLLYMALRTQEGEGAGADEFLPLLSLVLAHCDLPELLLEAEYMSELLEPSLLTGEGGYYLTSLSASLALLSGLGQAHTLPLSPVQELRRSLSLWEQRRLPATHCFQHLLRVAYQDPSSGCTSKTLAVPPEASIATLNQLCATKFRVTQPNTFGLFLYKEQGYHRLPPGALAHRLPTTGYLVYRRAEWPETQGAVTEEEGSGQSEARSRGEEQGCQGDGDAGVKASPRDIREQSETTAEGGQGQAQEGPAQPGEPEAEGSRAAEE
M18AAP inhibitor: PfM18AAP enzyme inhibition; inhibition, % at 7.35 µM; recombinant PfM18AAP, H-Glu-NHMec fluorogenic cleavage; hit rate 1.2% among 290,000;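 active means inhibition above the campaign mean inhibition over all tested compounds plus 3 SD, cut at about 28% in these data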
CTSL1 counter: blocks F. hepatica cathepsin L1 in PFM18AAP counter-screen; recombinant F. hepatica cathepsin L1, Z-Leu-Arg-MCA fluorescence; inhibition, % at 5.96 µM; hit rate 0.49% among 300,000; AID 1906;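 active means inhibition above the mean of all tested compounds plus 3 SD, set per screening campaign, cut at about 17% in these data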
Numbers stand for hits; 0 = inactive; ? = inconclusive; - = no result shown.

SMILES	Calb FLC	Rin1 Abl inh	M18AAP inhibitor	CTSL1 counter
O=C(CSc1ncn[nH]1)c1ccco1	0	0	0	0
CCCCOP(=O)(c1ccc(N(C)C)cc1)C(O)c1ccc(C(C)C)cc1 (centres undefined)	0	0	0	0
COc1ccc2c(c1)O/C(=C\c1ccco1)C2=O	0	0	0	0
COc1ccc(-n2c(-c3ccc(Br)cc3)c[n+]3c2SC(C)C3)cc1 (centres undefined)	88	0	0	0
COCCNC(=O)C(C)Oc1ccc(Cl)cc1Cl (centres undefined)	0	0	0	0
COCCN1C=C(C(=O)OC)C(c2cc3c(cc2Br)OCO3)C(C(=O)OC)=C1	0	-	0	0
O=C1C2C3C=CC(CC3)C2C(=O)N1c1ccccc1[N+](=O)[O-] (centres undefined)	0	0	0	19
O=c1cc(N/N=C/c2ccccc2)[nH]c(=O)[nH]1	0	0	-	0
Cc1onc(-c2ccccc2)c1C(=O)N/N=C(\N)COc1ccc(Cl)cc1	86	0	0	0
NS(=O)(=O)c1ccc(NC(=S)N2CCN(c3cccc(Cl)c3)CC2)cc1	0	0	29	0
CCOc1cc(N2CCOCC2)c(OCC)cc1NC(=O)c1nc2nc(C)cc(C)n2n1	101	0	-	0
Cc1ccc(-c2sc(-c3cccnc3)nc2CC(=O)O)cc1	?	0	0	0
CCn1c(CN2CCCCCC2=O)nnc1SCc1cnc(-c2ccccc2)s1	78	0	0	0
CCN(CC)c1ccc2nc3ccccc3[n+](CC)c2c1	90	0	0	0
Cc1cc(C)c(S(=O)(=O)/N=C2/C=C(Sc3ncn[nH]3)C(=O)c3ccccc32)cc1C	-	0	40	92
NC(=S)N/N=C/c1ccc2cccc(OCc3ccccc3)c2n1	0	0	44	18
O=C(NCC1CCCCC1)c1ccccc1[N+](=O)[O-]	0	0	0	0
O=C(Nc1ccccc1C(=O)Nc1ccccc1C(=O)O)c1ccccc1	0	0	0	0
CCOc1cc(N2CCOCC2)c(OCC)cc1NC(=O)COC(=O)c1cc(C)oc1C	0	0	0	41
CSc1nc(O)c(Nc2cccc(Cl)c2)c(=O)[nH]1	0	0	31	0
CCCC(C(=O)O)n1c(O)c(C=C2N=c3ccccc3=N2)sc1=S (centres undefined)	0	0	30	0
O=C(COc1ccccc1)N1CCN(S(=O)(=O)c2cccs2)CC1	0	0	0	19
CCOC(=O)c1c(C2COc3ccccc3O2)csc1NC(=O)c1ccccc1 (centres undefined)	0	0	0	0
CC(CCc1ccccc1)NC(=O)CCC(=O)N1CCC(C(N)=O)CC1 (centres undefined)	0	0	0	0
Oc1ccc(/C=N/Nc2cc(N3CCOCC3)nc(N3CCOCC3)n2)cc1O	0	0	56	0
SMILES	Calb FLC	Rin1 Abl inh	M18AAP inhibitor	CTSL1 counter
OC[C@@H]1CN(Cc2ccc(Cl)cc2)C[C@H](n2cnc3c(NCc4ccc(F)cc4)ncnc32)O1	-	0	-	-
S=C(NCC1CCCO1)N1CCc2ccccc2C1 (centres undefined)	0	0	0	0
Cn1cc(/C=C/c2cc[n+](C)cc2)c2cc(Cl)ccc21	82	0	0	0
Cc1cccc(CS(=O)(=O)c2nnc([C@H](Cc3ccccc3)NC(=O)OC(C)(C)C)o2)c1	0	0	0	31
O=C(CCS(=O)(=O)c1cccc2nsnc12)N1CCN(Cc2ccc3c(c2)OCO3)CC1	0	0	0	0
CCNc1nc(NC(C)(C)C)nc(N(CC)n2cnnc2)n1	0	0	0	0
CC12CCC(C(=O)NNC(=O)c3ccc(F)cc3)(OC1=O)C2(C)C (centres undefined)	0	0	0	0
O=C(/C=C/c1ccc(Cl)cc1)Nc1cc(S(=O)(=O)N2CCOCC2)ccc1N1CCOCC1	-	0	-	-
Cc1ccc(NC(=O)N2CCCC2C(=O)NCc2ccccc2Cl)cc1 (centres undefined)	0	0	0	0
Cc1ccc(S(=O)(=O)Oc2cc(N)c3c(n2)CCC3)cc1	0	0	0	0
CC1=Nc2ccccc2/C1=C/c1nc(-c2ccc(C)s2)oc1O	0	0	0	25
Oc1[nH]c2c(Cl)cc(Cl)cc2c1N=NC(=S)NCC1CCCO1 (centres undefined)	97	0	0	0
CCOC(=O)N(C)c1c(CC)nc2c(OCc3ccc(S(C)(=O)=O)cc3)cccn12	-	0	-	-
Cc1cccc(-c2cc(N3CCCN(C)CC3)n3nccc3n2)c1	-	0	-	-
Cc1c(C)c2ccc(OCC(=O)Nc3ccccn3)cc2oc1=O	0	0	0	0
Cc1cc(O)c(Sc2ncn[nH]2)cc1NS(=O)(=O)c1ccc(Cl)cc1	-	0	-	-
CSCC[C@H](Nc1ncnc2sc(C)c(C)c12)C(=O)O	0	0	0	19
COc1cc(/C=C2/SC(=S)N(c3c(C)n(C)n(-c4ccccc4)c3=O)C2=O)ccc1O	0	0	33	0
CN(C(=O)CCc1nc(-c2ccccc2F)no1)c1ccccc1	0	0	0	36.8
CN(C)S(=O)(=O)c1ccc(NC(=O)COc2cccc3c2OC(C)(C)C3)cc1	-	0	-	-
Oc1c(C(c2ccccc2)N2CCN(Cc3ccccc3)CC2)sc2ncnn12 (centres undefined)	0	0	29	0
COc1cc(C(=O)NCc2nnc(SCC(=O)Nc3nc4ccccc4s3)o2)cc(OC)c1OC	0	0	31.3	0
CCOC(=O)N1CCN(C(=O)CSc2cc(C)nc3c(-c4ccccc4OC)c(C)nn23)CC1	0	0	0	0
CCOC(=O)CC1C(=O)NCCN1S(=O)(=O)c1ccc(NC(C)=O)cc1 (centres undefined)	0	0	28	0
Cc1ccc(C2=NN=C(NC(=O)CSc3nncn3C)SC2)cc1	0	0	54.4	0
SMILES	Calb FLC	Rin1 Abl inh	M18AAP inhibitor	CTSL1 counter
CCNc1nc(NCC)n2c(SCC(=O)c3ccccc3F)nnc2n1	0	0	0	0
COc1cccc(Nc2ccc(C(=O)O)cc2N)c1	0	0	0	0
CON(C)C(=O)c1ccccc1N(C)C(=O)OC(C)(C)C	-	0	-	-
CCCCC/C=C\C/C=C\C/C=C\CCCCC(=O)O	-	0	-	34
O=c1[nH]c(-c2ccccn2)nc(C(F)(F)F)c1Br	108	0	0	0
Cc1ccc2[nH]cc(C(=O)CCl)c2c1	0	0	0	61
COc1ccc(C2=NN(C(N)=S)C(c3ccco3)C2)cc1 (centres undefined)	0	0	0	62
